This note sets out measurements from PubChem BioAssay AID434962 (The Scripps Research Institute Molecular Screening Center, 2010).

Out of some 320,000 compounds screened, about 1,300 (0.41%) were called active. This excerpt belongs to a sample that is enriched for actives. Unmarked numbers belong to inactive results.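 The calls were made as follows: active = percent inhibition above the average of all tested compounds plus 3 SD, set per screening campaign (cut at about 16% in these data); inactive = the rest.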

This assay deals with Insulin-degrading enzyme (Homo sapiens) (UniProt P14735). Briefly: cellular IDE Abeta-cleavage inhibition – fluorescence polarization, HEK cells, FAbetaB substrate, primary screen (AID 434962).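 Also: IDE supplied by intact live HEK cells; FP after avidin binding of uncleaved biotin substrate so inhibition keeps polarization high; 0% = DMSO wells and 100% = 60 µM reference IDE inhibitor Ii1.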 To be noted: at 5.59 µM, active compounds read high. (In general: In fluorescence polarisation assays a small probe gives low polarisation when free and higher when bound to something large.)
Insulin-degrading enzyme (Homo sapiens), sequence (P14735 whole entry, looked up): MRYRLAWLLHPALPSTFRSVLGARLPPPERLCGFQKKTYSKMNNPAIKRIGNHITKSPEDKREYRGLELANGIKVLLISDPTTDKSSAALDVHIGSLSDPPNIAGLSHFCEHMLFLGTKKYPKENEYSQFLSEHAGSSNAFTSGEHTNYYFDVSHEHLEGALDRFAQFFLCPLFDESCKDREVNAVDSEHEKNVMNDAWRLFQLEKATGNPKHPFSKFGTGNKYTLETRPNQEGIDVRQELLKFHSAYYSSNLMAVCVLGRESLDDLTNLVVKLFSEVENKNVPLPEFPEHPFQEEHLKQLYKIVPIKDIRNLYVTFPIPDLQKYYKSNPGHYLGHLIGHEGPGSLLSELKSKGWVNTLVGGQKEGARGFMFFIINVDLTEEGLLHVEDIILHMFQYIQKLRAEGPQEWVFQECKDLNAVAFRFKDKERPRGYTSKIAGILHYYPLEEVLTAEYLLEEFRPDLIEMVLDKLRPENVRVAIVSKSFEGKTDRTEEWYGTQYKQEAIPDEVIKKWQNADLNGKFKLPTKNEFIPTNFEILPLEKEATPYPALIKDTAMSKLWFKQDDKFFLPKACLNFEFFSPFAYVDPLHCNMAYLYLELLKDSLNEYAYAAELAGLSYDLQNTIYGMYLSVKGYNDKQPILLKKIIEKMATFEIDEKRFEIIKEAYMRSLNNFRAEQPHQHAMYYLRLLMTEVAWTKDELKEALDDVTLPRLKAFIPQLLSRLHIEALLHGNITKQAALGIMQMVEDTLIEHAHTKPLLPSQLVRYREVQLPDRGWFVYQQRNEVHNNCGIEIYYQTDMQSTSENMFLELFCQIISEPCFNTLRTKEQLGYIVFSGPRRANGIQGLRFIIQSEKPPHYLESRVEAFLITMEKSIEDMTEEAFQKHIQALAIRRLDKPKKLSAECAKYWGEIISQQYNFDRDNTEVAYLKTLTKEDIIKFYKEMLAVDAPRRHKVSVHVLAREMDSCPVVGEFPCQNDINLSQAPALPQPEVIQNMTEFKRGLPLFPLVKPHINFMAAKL
The term inhibition denotes the change of the read-out against control, counted positive when it falls. `Oc1ccc(N=Cc2sc3ccccc3c2Cl)cc1`: the inhibition was 0.23%.
As for `O=C(NCCc1c[nH]c2ccccc12)C1CCN(Cc2ccc(Br)cc2)CC1`, the figure is -4.77%.
Regarding `O=C(Nc1cccc(NC(=O)N2CCN(c3ccccc3)CC2)c1)N1CCN(c2ccccc2)CC1`, the inhibition is 3.98%.
In the case of `COc1ccc(C(=O)Nc2nc(-c3ccc(S(=O)(=O)N4CCOCC4)cc3)cs2)cc1`, the inhibition was 24.5% (active).
`COc1ccc(NC(=O)CSc2nnc(C3CC3)n2C)cc1S(=O)(=O)N1CCCCC1`: the inhibition was 0.43%.
As for `CN(C(=O)COC(=O)c1cc(-c2ccco2)nc2ccccc12)C1CCS(=O)(=O)C1` (stereo not drawn), the figure is -3.18%; as for `COc1ccc(/C=C2\CCCC3C2=NN(C(=O)c2scnc2C)C3c2ccc(OC)cc2)cc1` (stereo not drawn), -0.54%; as for `Cc1cc(C(C)(C)C)oc1C(=O)N(CC(=O)NC1CCCC1)Cc1ccc(Cl)cc1`, 6.17%.
For the compound `CC(=O)Oc1cc2c(C(=O)NCCN3CCOCC3)c(C)oc2c2ccccc12`, the inhibition is -2.28%.
With `CCOC(=O)c1c(C)n(C)c2ccc(OC)c(NS(=O)(=O)CC)c12`, the inhibition is -2.79%.
Turning to `Cc1cc(Cl)ccc1OCCCC(=O)NCc1ccccn1`, the inhibition is -0.14%.
As to `Oc1ccc(-c2onc3ccc(Cl)cc23)cc1`, the inhibition was 43.5% (active).
As to `Cc1ccc(CC(=O)N(C)CC(=O)N(CC(C)C)c2c(N)n(CC(C)C)c(=O)[nH]c2=O)cc1C`, the inhibition was -2.63%.
For `Cc1cccc(-n2c(Cc3cc(=O)[nH]c(=O)[nH]3)nnc2SCC(=O)Nc2cccc(C(F)(F)F)c2)c1`, the inhibition was 18.2% (active).
As for `CCc1nn(CCCC(=O)Nc2ccc(C)c(C)c2)c(=O)c2cc3occc3n12`, the figure is 1.46%; as for `CCN1CCN(C(=O)C2CCCN(S(=O)(=O)c3ccc(OC)c(OC)c3)C2)CC1` (stereo not drawn), -5.73%; as for `CC[C@H]1OC(=O)[C@H](C)[C@@H](O[C@H]2C[C@@](C)(OC)[C@@H](O)[C@H](C)O2)[C@H](C)[C@@H](O[C@@H]2O[C@H](C)C[C@H](N(C)C)[C@H]2O)[C@](C)(O)C[C@@H](C)[C@@H]2N[C@@H](COCCOC)O[C@H]([C@H]2C)[C@]1(C)O`, -4.09%.
As for `CC(C)NC(=O)CSc1nnc(COc2ccccc2Cl)o1`, the figure is -2.04%; as for `O=C(NC1CCCC1)C(=O)c1c[nH]c2ccccc12`, 3.35%; as for `COc1cc(NS(=O)(=O)c2ccc(NC(=S)NC(=O)c3ccc(Br)cc3)cc2)ncn1`, -2.01%.
As for `COc1ccc(/C=C2\SC(=S)N(CCCC(=O)NC3CCCC3)C2=O)cc1OC`, the inhibition was -2.87%.
As for `OC(c1nc2ccc(F)cc2[nH]1)C(O)c1nc2ccc(F)cc2[nH]1` (stereo not drawn), the figure is 6.32%; as for `COc1ccc(NS(=O)(=O)c2ccc(NC(=O)C(C)(C(F)(F)F)C(F)(F)F)cc2)nn1`, 6.58%.
As for `Brc1ccc(C2=CC(c3ccco3)n3ncnc3N2)cc1` (stereo not drawn), the figure is 5.82%.
Turning to `CS(=O)(=O)N(Cc1ccccc1Cl)c1ccc(C(=O)NCc2cccnc2)cc1`, the inhibition is 12.1%.
In the case of `CCN1CCCC1CNC(=O)c1cc2cc(OC)c(OC)cc2[nH]1` (stereo not drawn), the inhibition is 1.37%.
As for `COc1ccc(NS(=O)(=O)c2cc3c(cc2C)N(C(C)=O)CCO3)cc1`, the figure is 2.34%.
For the compound `O=C(/C=C/c1ccc(N2CCOCC2)cc1)c1ccccc1`, the inhibition is 20.5% (active).
With `CNC[C@H]1Oc2c(NC(=O)C3CCCCC3)cccc2C(=O)N([C@H](C)CO)C[C@@H]1C`, the inhibition was 8.42%.
As to `CCN1/C(=C\c2ccc3ccccc3[n+]2CC)Sc2cc(C)ccc21`, the inhibition is 73.9% (active).
As for `O=C(O)c1ccccc1CSc1nc2ccccc2s1`, the figure is -2.6%; as for `COC1=C/C(=C/c2c(N)n3nc(CC(=O)N4CCOCC4)sc3nc2=O)C=CC1=O`, 12.1%.
As for `C=CCOc1cccc(C2C(C(=O)c3ccc(C)o3)=C(O)C(=O)N2c2nnc(C)s2)c1` (stereo not drawn), the figure is 24% (active); as for `CCOc1ccc(NC(=O)CN(C)CC(=O)Nc2cccc(Cl)c2C)cc1OCC`, 1.24%; as for `CCN(CCCNC(=O)c1ccc2c(c1)NC(=O)CN2C)c1cccc(C)c1`, 2.85%.
Turning to `CCN(C(=O)CSc1nnnn1-c1ccc(OC)cc1)C1CCS(=O)(=O)C1` (stereo not drawn), the inhibition is -3.64%.
As for `O=C(C1=C[C@H](c2coc3ccccc3c2=O)C[C@H](OCc2ccc(CO)cc2)O1)N1CCN(Cc2ccccc2)CC1`, the figure is 18.4% (active).
Regarding `COc1ccc(NS(=O)(=O)c2ccc(NC(=S)NC(=O)/C=C/c3ccc(C)cc3)cc2)nn1`, the inhibition is 24.2% (active).
As for `CCCN(CCC)S(=O)(=O)c1ccc(C(=O)N2CC3CCC(CC3)C2)cc1`, the figure is -1.85%; as for `CC1=CC(C)(C)Nc2ccc(OC(=O)C(Cc3ccccc3)N3C(=O)C4CCCCC4C3=O)cc21` (stereo not drawn), -5.52%; as for `Cc1cccc(N2CCN(C(=O)c3cccc(N4C(=O)C5C6C=CC(C6)C5C4=O)c3)CC2)c1C` (stereo not drawn), 44.4% (active).
On to `CCc1ccccc1N(CC(=O)N1CCN(c2ccccc2F)CC1)S(C)(=O)=O`, for which the inhibition was -4%.
As for `O=C(COC(=O)CCOc1ccccc1)Nc1cc(S(=O)(=O)N2CCCCC2)ccc1Cl`, the figure is 5.23%.
As for `Cc1ccc(NC(=O)C2CCN(S(=O)(=O)c3ccc4c(c3)NC(=O)CO4)CC2)cc1C`, the figure is -0.04%.
For the compound `NC(=O)c1cc2ccccc2o/c1=N/NC(=O)c1cccc(F)c1`, the inhibition was 7.74%.
As for `Cc1nc2ccccc2c(=O)n1NC(=O)c1ccccc1`, the inhibition was 7.25%.
Take `O=C1NC(c2ccccc2)=NC1(Nc1ccccn1)C(F)(F)F` (stereo not drawn): the inhibition was -2.81%.
As for `Cc1ccc2c(c1)c1ncnc(N3CCc4ccccc4C3)c1n2C`, the figure is 39.7% (active); as for `Cc1ccccc1CN(c1ccc(C(=O)NCC2CCCO2)cc1)S(C)(=O)=O` (stereo not drawn), 10.1%; as for `CCC(=C/c1sc2ccc3ccccc3c2[n+]1C)/C=C1\Sc2ccc3ccccc3c2N1C`, 50.5% (active).
As for `COCCNC(=O)/C(C#N)=C/c1cccc(OCc2ccccc2)c1`, the figure is 3.27%.
As for `CCn1c(O)c(N=NC2=NC(=O)CS2)c2cc(C)ccc21`, the figure is 5.14%.
As for `Cc1cc(C)c(/C=C2\C(=O)Nc3ccccc32)[nH]1`, the inhibition is 66.2% (active).
As for `Cc1cc2c(=O)n(C)c(SCC(=O)c3cc4ccccc4o3)nc2s1`, the figure is 1.59%.
As for `O=C(O)c1cc(S(=O)(=O)NC2CCCc3ccccc32)ccc1O` (stereo not drawn), the figure is -0.45%; as for `Cc1cccc(CSc2ccc(-c3cccs3)nn2)c1`, 4.68%.
As to `Cc1ccc(CC(=O)Nc2ccc(S(=O)(=O)N3CCOCC3)cc2)cc1C`, the inhibition was 3.81%.
In the case of `Cc1ccc(S(=O)(=O)N2CCN(CC(=O)N/N=C/c3ccc(Br)s3)CC2)cc1`, the inhibition was 2.15%.
As for `CN(C)Cc1ccc(F)cc1Sc1cc(Cl)ccc1Cl`, the figure is 7.05%; as for `COc1ccc(N2C(=O)/C(=C\c3ccco3)N=C2SCC(N)=O)cc1Cl`, 6.2%; as for `CCOC(=O)CC1C(=O)NCCN1c1nc2c(C)cccn2c(=O)c1/C=C1\SC(=S)N(C(C)CC)C1=O` (stereo not drawn), 114% (active).
As for `COc1ccc2c(-c3ccccc3)cc(SCC(=O)N(C)C3CCS(=O)(=O)C3)nc2c1` (stereo not drawn), the figure is -3.71%; as for `Cc1cc(Cl)ccc1OCCCC(=O)Nc1cccc(-n2cnnn2)c1`, 6.2%.
Take `CCCCc1cc(=O)oc2c(C)c(OCC(=O)N3CCC(C(N)=O)CC3)ccc12`: the inhibition is 21.3% (active).
As to `O=C(CNC(=O)c1ccco1)NNC(=O)c1ccc(Br)cc1`, the inhibition was 2.95%.
As for `O=C(NNS(=O)(=O)c1c(F)cc(F)c(Cl)c1F)C12CC3CC(CC(C3)C1)C2`, the figure is -2.1%; as for `NC(=O)NC(=O)CSc1nc2cc([N+](=O)[O-])ccc2n1-c1cccc(C(F)(F)F)c1`, -2.07%; as for `CCCNC(=O)CSc1nc(Cc2ccccc2)nc2ccccc12`, 4.52%.
As for `CCN1CCCC1CNc1ncnc2c1[nH]c1ccc(F)cc12` (stereo not drawn), the figure is 17% (active); as for `Cn1cccc1C(=O)NNC(=O)COc1ccc(Br)cc1`, 2.25%; as for `O=C(C1CCN(S(=O)(=O)Cc2ccccc2)CC1)N1CCCc2ccccc21`, 0.11%.
As for `O=C(c1cccs1)n1nc(NCc2ccccc2)nc1NCc1ccccc1`, the figure is -0.3%; as for `COc1ccc(/C=C(\C#N)c2c[nH]c3ccccc23)cc1`, -0.68%.
Consider `CCOc1cc(-c2conc2N)cc(OCC)c1OCC`, for which the inhibition was 0.37%.
As for `FC(F)(F)c1ccc2c3n(nc2c1)CCN=C3c1ccc(Cl)cc1`, the figure is 1.01%.
As for `CCc1ccc(N(CC(=O)NCc2cccnc2)S(=O)(=O)c2ccccc2)cc1`, the figure is 8.22%; as for `COc1cccc(-n2c(Cc3cc(=O)[nH]c(=O)[nH]3)nnc2SCC(=O)Nc2ccccc2)c1`, 2.57%; as for `Cc1c(-c2cccc(Cl)c2)nc2ccccc2c1C(=O)OCC(=O)N(C)C1CCS(=O)(=O)C1` (stereo not drawn), 18.3% (active).
As for `CC(=O)Nc1ccc(/C=C/C(=O)c2ccccc2)cc1`, the figure is 1.53%; as for `CC1CCCCN1S(=O)(=O)CCNC(=O)c1ccccc1` (stereo not drawn), 1.88%.
With `CC(C(=O)c1ccc(-c2ccccc2)cc1)[n+]1cccc(Br)c1` (stereo not drawn), the inhibition was 23.5% (active).
As for `CC(C)OCCCNC(=S)N1CCC(C(=O)c2ccc3c(c2)OCCO3)CC1`, the figure is 7.22%; as for `CCOC(=O)/C(C#N)=C/c1ccc(N2CCN(Cc3ccccc3)CC2)cc1`, 3.39%.
As for `Cc1ccccc1-n1c(C)cc(/C=N/NC(=O)c2ccc(CN3CCOCC3)cc2)c1C`, the figure is -1.59%; as for `CC(C)(C)C(=O)Nc1c(Br)c(C2CC2)nn1-c1ccccc1`, 0.92%; as for `COc1ccc(CCNC(=O)CC2SC(=Nc3cc(C)cc(C)c3)NC2=O)cc1OC` (stereo not drawn), 2.28%.
`CCCCn1c(SCc2ncc(-c3ccccc3)o2)nc2cc(S(N)(=O)=O)ccc21`: the inhibition was 2.94%.
As for `CCN1CCCC1Cn1cnc2c([nH]c3cc(OC)ccc32)c1=O` (stereo not drawn), the figure is 6.02%; as for `CS(=O)(=O)N(Cc1ccccc1)c1ccc(C(=O)NN=C2CCCCCC2)cc1`, 18.7% (active); as for `CCN(CC(=O)NCc1ccc(F)cc1)S(=O)(=O)c1ccc(Cl)s1`, 7.4%.
As for `O=C(Oc1c(-c2ccco2)oc2ccccc2c1=O)c1cccnc1`, the figure is 68.4% (active); as for `O=C(Nc1sc2c(c1C(=O)O)CCC2)c1ccccc1F`, -2.01%; as for `COc1cc(/C=C(\C#N)c2nc3ccccc3[nH]2)ccc1O`, 121% (active).
